Reference: PubChem BioAssay
Activity calls are given as the source filed them. Unless noted, how the calls were made is not given here.

What was measured:
[1] = A549 cell viability effects, profiling panel, calcein-AM fluorescence, 48 h, basal (AID 1162); details: higher = more signal; further: test concentration not given here
[2] = adipocyte viability effects, profiling panel, cell-based, 3T3-L1 adipocytes, calcein-AM fluorescence, 48 h, basal (AID 1163); details: 3T3-L1 adipocytes viability, higher = more signal; further: test concentration not given here
[3] = HepG2 cell viability effects, profiling panel, calcein-AM fluorescence, 48 h, basal (AID 1164); details: higher = more signal; further: test concentration not given here
[4] = MM1S cell viability effects, profiling panel, calcein-AM fluorescence, 48 h, basal (AID 1165); details: higher = more signal;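 further: viability of MM1S multiple myeloma cells under basal unstimulated conditions; test concentration not given here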
[5] = basal RPMI8226 viability, no added stimulus, profiling panel, cell-based, calcein-AM fluorescence, 48 h, PK04 Diversity Set (AID 1166); details: RPMI8226 myeloma viability, higher = more signal;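 further: cells grown under basal conditions without added stimulus; test concentration not given here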
[6] = basal HepG2 mitochondrial membrane potential changes, profiling panel, cell-based, JC-1 fluorescence, 24 h, 100 nL compound (AID 1167); details: higher = more signal; further: test concentration not given here
[7] = basal 3T3-L1 adipocyte mitochondrial potential changes, profiling panel, cell-based, JC-1 fluorescence, 3T3-L1 adipocytes, 24 h, 100 nL compound (AID 1168); details: JC-1 mitochondrial fluorescence, higher = more signal, called active from +8 up or from −8 down; further: test concentration not given here
[8] = basal RPMI8226 mitochondrial membrane potential changes, profiling panel, cell-based, JC-1 fluorescence, 24 h, 100 nL compound (AID 1169); details: RPMI8226 myeloma, JC-1 mitochondrial potential fluorescence, higher = more signal; further: test concentration not given here
[9] = basal MM1S mitochondrial membrane potential changes, profiling panel, cell-based, JC-1 fluorescence, 24 h, 100 nL compound (AID 1170); details: higher = more signal; further: test concentration not given here
[10] = A549 lung cancer cell viability effects, profiling panel, resazurin fluorescence, 24 h, PK04 Diversity Set (AID 1171); details: higher = more signal, called active from +8 up or from −8 down; further: test concentration not given here
[11] = HepG2 liver cancer cell viability effects, profiling panel, resazurin fluorescence, 24 h, PK04 Diversity Set (AID 1172); details: higher = more signal; further: test concentration not given here
[12] = basal S. cerevisiae growth modulation, no modifier, primary screen, OD600, strain BY4716, 24 h, basal condition (AID 1173); details: OD600, 24 h, higher = more signal, called active from +8 up or from −8 down
[13] = MM1S myeloma cell viability, profiling panel, resazurin fluorescence, basal, 24 h, PK04 Diversity Set (AID 1174); details: higher = more signal, called active from +8 up or from −8 down;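 further: MM1S multiple myeloma cell line; test concentration not given here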
[14] = target: Dihydroorotate dehydrogenase (quinone), mitochondrial (Plasmodium falciparum (isolate 3D7)) (UniProt Q08210); test: PfDHODH enzyme inhibitors, primary screen, biochemical, C-terminal His tag, absorbance 600 nm (AID 1175); details: DCIP absorbance 600 nm, higher = more signal, called active from +8 up or from −8 down;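 further: recombinant parasite enzyme with a five histidine tag at its C terminus; test concentration not given here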
Sequence of Dihydroorotate dehydrogenase (quinone), mitochondrial (Plasmodium falciparum (isolate 3D7)) (Q08210 whole entry, looked up): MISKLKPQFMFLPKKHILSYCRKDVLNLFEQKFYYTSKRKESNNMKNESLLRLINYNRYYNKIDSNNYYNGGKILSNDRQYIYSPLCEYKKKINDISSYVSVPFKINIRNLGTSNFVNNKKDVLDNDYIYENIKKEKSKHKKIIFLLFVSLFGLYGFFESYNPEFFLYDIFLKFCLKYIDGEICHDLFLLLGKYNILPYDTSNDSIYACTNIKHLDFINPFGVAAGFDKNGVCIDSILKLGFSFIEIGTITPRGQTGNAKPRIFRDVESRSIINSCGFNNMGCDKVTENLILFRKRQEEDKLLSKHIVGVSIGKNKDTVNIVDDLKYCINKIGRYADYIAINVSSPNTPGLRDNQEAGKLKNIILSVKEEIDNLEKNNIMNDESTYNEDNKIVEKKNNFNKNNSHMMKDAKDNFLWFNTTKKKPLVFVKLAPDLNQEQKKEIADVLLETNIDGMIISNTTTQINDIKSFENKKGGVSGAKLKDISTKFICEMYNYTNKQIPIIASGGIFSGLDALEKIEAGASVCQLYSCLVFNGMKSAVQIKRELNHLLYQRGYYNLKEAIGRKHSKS

[15] = P. aeruginosa biofilm formation inhibitors, primary screen, strain PAO1, LB-PBS medium, absorbance 600 nm (AID 1176); further: test concentration not given here; details: P. aeruginosa PAO1 growth/biofilm, A600, 12 h; higher = more signal
[16] = S. cerevisiae RM11-1a growth modifiers, primary screen, strain RM11-1a, OD600, basal, 24 h (AID 1177); details: OD600, 24 h, higher = more signal, called active from +8 up or from −8 down;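 further: cultures grown under basal conditions with no added stressor; test concentration not given here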
[17] = E. coli acrAB mutant growth effects, primary screen, E. coli filamentation inducers, strain DRC39, OD650, 24 h (AID 1178); details: higher = more signal, called active from +8 up or from −8 down;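 further: growth measured as culture turbidity by optical density at 650 nm; test concentration not given here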
[18] = E. coli acrAB mutant growth effects, primary screen, E. coli filamentation inducers, strain DRC39, OD650, 48 h (AID 1179);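 further: screen aims at cell division blockers that make cells filament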; details: E. coli DRC39 delta-acrAB growth, higher = more signal, called active from +8 up or from −8 down
[19] = RPMI8226 myeloma cell viability, profiling panel, resazurin fluorescence, basal, 24 h, PK04 Diversity Set (AID 1180); details: higher = more signal;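 further: RPMI8826 multiple myeloma cell line at 5000 cells per well; test concentration not given here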
[20] = target: E3 ubiquitin-protein ligase XIAP (Homo sapiens) (UniProt P98170); test: XIAP binders, primary screen, biophysical, small-molecule microarray, fluorescence 635 nm (AID 1181); details: small-molecule microarray binding, higher = more signal;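 further: score merges 667 nm emission and signal to noise over triplicate slides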
Sequence of E3 ubiquitin-protein ligase XIAP (Homo sapiens) (P98170 whole entry, looked up): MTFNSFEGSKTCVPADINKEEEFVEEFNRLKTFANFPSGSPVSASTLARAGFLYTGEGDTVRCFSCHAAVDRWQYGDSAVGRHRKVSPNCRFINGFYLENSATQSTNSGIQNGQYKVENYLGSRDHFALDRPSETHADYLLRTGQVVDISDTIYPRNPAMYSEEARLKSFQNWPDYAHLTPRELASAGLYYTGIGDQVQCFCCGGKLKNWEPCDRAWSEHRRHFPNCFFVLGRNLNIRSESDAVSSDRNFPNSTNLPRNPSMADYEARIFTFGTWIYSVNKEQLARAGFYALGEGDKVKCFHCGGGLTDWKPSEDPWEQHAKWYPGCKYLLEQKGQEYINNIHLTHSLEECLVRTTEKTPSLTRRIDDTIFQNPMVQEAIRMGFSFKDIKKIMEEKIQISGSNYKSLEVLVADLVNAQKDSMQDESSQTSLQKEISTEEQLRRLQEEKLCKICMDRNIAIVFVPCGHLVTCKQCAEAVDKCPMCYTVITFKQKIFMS

Row | Structure (SMILES) | z-score [1] | z-score [2] | z-score [3] | z-score [4] | z-score [5] | z-score [6] | z-score [7] | z-score [8] | z-score [9] | z-score [10] | z-score [11] | z-score [12] | z-score [13] | composite z-score [14] | z-score [15] | z-score [16] | z-score [17] | z-score [18] | z-score [19] | composite z-score [20]
1 | CC(C)(C)OC(=O)CC[C@]1(C(=O)O)COC(c2ccc(OCCCO)cc2)=N1 | -0.0651 | -2.83 | 0.218 | -0.97 | 0.151 | -0.924 | -0.564 (inactive) | -0.812 | 0.148 | -0.135 (inactive) | 0.265 | 0.167 (inactive) | -0.249 (inactive) | -0.055 (inactive) | -0.596 (inactive) | 0.433 (inactive) | -0.341 (inactive) | -0.447 (inactive) | -0.0624 | -0.118
2 | COc1ccc(C(=O)Nc2ccc(CN3C(=O)[C@]4(O[C@H](CCn5cc([C@H](O)c6ccccc6)nn5)[C@@H]([Si](C)(C)c5ccc(OC)cc5)[C@@H]4C)c4ccccc43)cc2)cc1 | -0.0731 | -0.145 | -4.03 | -2.67 | -3.84 | 1.48 | 0.374 (inactive) | -1.12 | -2.36 | -1.64 (inactive) | -1.34 | -0.884 (inactive) | -3.17 (inactive) | -0.0934 (inactive) | 1.55 (inactive) | 1.63 (inactive) | 0.938 (inactive) | 0.63 (inactive) | -3.24 | 0.0623
3 | C=CCC(OC(C)=O)[C@@H]1[C@@H](N(Cc2ccc(-c3ccccc3)cc2)C(=O)c2cccc3ccccc23)c2cc(OCCCO)ccc2N1C(=O)c1ccc2ccccc2n1 (stereo not given in full) | 0.479 | 0.522 | 0.833 | -0.318 | 0.116 | 3.07 | 0.0656 (inactive) | -0.0127 | 0.506 | 0.131 (inactive) | -0.253 | -0.953 (inactive) | 0.0319 (inactive) | -0.178 (inactive) | 0.161 (inactive) | -0.909 (inactive) | 0.908 (inactive) | 0.376 (inactive) | 0.131 | -0.0282
4 | C[C@@H]1ON(c2ccccc2)[C@H](c2ccccc2)[C@H]1C(=O)N1C(=O)OC[C@H]1Cc1ccccc1 | -0.245 | 0.701 | -0.0596 | -1.4 | -0.0681 | 1.38 | 0.00493 (inactive) | -0.137 | -0.645 | 1.38 (inactive) | 1.07 | 0.534 (inactive) | 0.962 (inactive) | -0.255 (inactive) | 0.0238 (inactive) | 1.39 (inactive) | 0.884 (inactive) | 0.934 (inactive) | 0.852 | -0.1
5 | C/C=C/[C@@H](CCn1cc([C@H](O)c2ccccc2)nn1)[Si](C)(C)c1ccc(OC)cc1 | -0.536 | 0.485 | -0.713 | -2.9 | -3.1 | -1.13 | -0.255 (inactive) | -0.268 | -0.462 | 0.372 (inactive) | 0.121 | -1.5 (inactive) | -0.567 (inactive) | -0.222 (inactive) | 0.0002 (inactive) | 0.72 (inactive) | 0.508 (inactive) | -0.253 (inactive) | -0.472 | -0.0918
6 | COc1cc2c(cc1OC)CN(C(=O)[C@@H]1[C@H]3C(=O)O[C@H](c4ccccc4)[C@H](c4ccccc4)N3[C@H](c3ccc(O)cc3)[C@@]13C(=O)Nc1ccc(C#CCNC(N)=O)cc13)CC2 | 0.434 | 0.0878 | -0.659 | 0.454 | -0.375 | -1.55 | -0.628 (inactive) | -0.0414 | -0.375 | 0.795 (inactive) | 1.1 | 0.526 (inactive) | 0.602 (inactive) | -0.0904 (inactive) | 0.723 (inactive) | 2.03 (inactive) | 0.595 (inactive) | 0.322 (inactive) | 0.431 | -0.0663
7 | CCOC(=O)C1=CC[C@@H](c2ccc(N(CC)CC)cc2)N(S(=O)(=O)c2ccc(C)cc2)[C@H]1c1ccc([N+](=O)[O-])cc1 | -0.112 | -1.19 | 0.203 | -0.0595 | -0.173 | 4.25 | -0.114 (inactive) | -0.673 | -0.609 | 0.325 (inactive) | -0.407 | -0.0341 (inactive) | -0.095 (inactive) | -0.719 (inactive) | 0.698 (inactive) | -0.101 (inactive) | -0.19 (inactive) | -0.0619 (inactive) | -1.06 | -0.0143
